# Screens from PubChem BioAssay.
# An excerpt weighted towards active compounds, which were near 5.8% of everything screened.
# TRPV1 agonist – activates the human vanilloid receptor TRPV1; AID 540275; activation, % at 8.33 µM; Q8NER1; actives 0.19% (n = 320,000); TRPV1-expressing cells, Fluo-8 calcium influx, agonist mode; in the data active means activation above about 80%; inconclusive means between about 30% and that limit; further: 0% is about no effect
# Target sequence (Q8NER1 whole entry, looked up): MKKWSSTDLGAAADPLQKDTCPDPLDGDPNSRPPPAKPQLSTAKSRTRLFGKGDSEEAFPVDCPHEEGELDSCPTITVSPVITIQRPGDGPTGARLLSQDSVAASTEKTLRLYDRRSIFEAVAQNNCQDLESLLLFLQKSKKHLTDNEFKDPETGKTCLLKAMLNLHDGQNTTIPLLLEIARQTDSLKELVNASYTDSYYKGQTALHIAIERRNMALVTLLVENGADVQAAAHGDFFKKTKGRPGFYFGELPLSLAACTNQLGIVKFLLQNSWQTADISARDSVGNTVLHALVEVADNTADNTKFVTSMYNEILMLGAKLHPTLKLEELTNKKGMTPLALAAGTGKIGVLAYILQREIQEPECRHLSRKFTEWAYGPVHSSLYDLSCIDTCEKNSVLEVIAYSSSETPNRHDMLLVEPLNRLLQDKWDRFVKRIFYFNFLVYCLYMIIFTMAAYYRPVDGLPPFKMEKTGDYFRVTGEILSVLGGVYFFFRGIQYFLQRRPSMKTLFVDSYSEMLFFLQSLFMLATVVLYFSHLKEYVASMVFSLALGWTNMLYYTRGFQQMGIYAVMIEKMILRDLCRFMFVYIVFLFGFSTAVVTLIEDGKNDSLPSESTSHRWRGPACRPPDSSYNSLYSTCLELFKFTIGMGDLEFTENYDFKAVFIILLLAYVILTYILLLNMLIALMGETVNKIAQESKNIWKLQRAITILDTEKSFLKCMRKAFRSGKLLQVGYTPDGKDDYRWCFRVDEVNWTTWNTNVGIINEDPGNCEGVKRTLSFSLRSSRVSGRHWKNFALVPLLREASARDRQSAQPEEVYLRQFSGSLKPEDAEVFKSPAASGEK
#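 TRPV1-expressing cells were cultured overnight at 35.5C and loaded with Fluo-8 calcium dye for 40 to 90 min at room temperature. After a 10 s baseline, compound was added and calcium influx was read kinetically for 3 min (ex 480/em 520 nm).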
# VP16 counter – Gal4-VP16 reporter inhibition counter-screen. Drosophila S2 Gal4-VP16 UAS-luciferase, luminescence, 20 h. Potency, µM (highest dose often 53.6 µM), without a hit: at the highest dose activity, negative = inhibition, usual class: inhibitors. actives 3.5% (n = 310,000);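 further: Gal4-VP16 expression switched on by copper sulfate through the metallothionein promoter; potency means the concentration at half of the fitted maximal effect; on the % scale 0 is the no-effect control and ±100 the full control effect; nearly all actives have a fitted effect of over 50% in size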
# uPA surface inh – cell surface uPA generation inhibition | Potency, µM (doses to about 38.3 µM), for inactives: top-dose activity change, negative = inhibition, hits mostly inhibitors | actives 0.31% (n = 330,000) | cell surface uPA generation assay, qHTS; active means well fitted inhibition curve with a large enough effect; inconclusive means small, poorly fitted or top-dose-only effect; inactive means no such curve, though single readings can be large or run the other way; tested in mouse RAW 264.7 cells; further: potency means the concentration at half of the fitted maximal effect; on the % scale 0 is the no-effect control and ±100 the full control effect; nearly all actives have a fitted effect of over 55% in size
# TRPV1 potentiator – enhances activation of the human vanilloid receptor TRPV1. TRPV1-expressing cells, Fluo-8 calcium influx, capsaicin EC20 potentiation. Q8NER1. potentiation, % at 8.33 µM. actives 0.02% (n = 320,000); in the data active means potentiation above about 80%; inconclusive means between about 30% and that limit; further: 0% is about no effect
#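 Cells expressing TRPV1 were dye-loaded with Fluo-8 and read kinetically: 10 s baseline, 3 min after compound (agonist portion), then 2 min after EC20 capsaicin (allosteric enhancer portion). Calcium-bound dye fluorescence at 480/520 nm.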
# RORgamma inh – blocks mouse ROR gamma transcriptional activity | P51450 | Drosophila S2 Gal4-RORgamma UAS-luciferase reporter, 20 h | Potency, µM (series often up to 53.6 µM), without a hit: at the highest dose activity change, negative = inhibition, most hits filed as inhibitors | actives 5.4% (n = 310,000); further: potency means the concentration at half of the fitted maximal effect; on the % scale 0 is the no-effect control and ±100 the full control effect; nearly all actives have a fitted effect of over 60% in size
#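 Luciferase reporter read in Schneider cells carrying Gal4-RORγ (mouse) and UAS-Photinus luciferase; cells given compound 1 h before 700 uM copper sulfate induction, then incubated 20 h at ambient temperature.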
# The depositor's hits bear a star; ? = inconclusive; nt = no result given; ! = not active in a repeat; [ ] = dose if it differs, or a comment. Unless noted, the call rests on the fitted dose curve; in most records, active means well fitted curve in the direction sought with a large enough effect; inconclusive means small, poorly fitted or top-dose-only effect, or another doubt; inactive means no such curve, though single readings can be large; an effect the other way counts as inactive or inconclusive.
SMILES,TRPV1 agonist,VP16 counter,uPA surface inh,TRPV1 potentiator,RORgamma inh
Cc1ccc(-c2cc(-c3ccccc3)cc(-c3ccccc3)[n+]2-c2ccccc2)cc1,0,nt,10µM*,-12,nt
O=C(N/N=C/c1c(O)n(C2CCCCC2)c(=S)[nH]c1=O)c1ccccc1O,?,3.2µM*,-5%,-7,4µM*
O=C(N/N=C/c1c(O)n(CCc2ccccc2)c(=O)[nH]c1=O)c1ccccc1,15,-9%,1%,-12,14µM*
C/C(=N\NC(N)=S)C12CC3CC(CC(C3)C1)C2,10,2.5µM*,-21%,-13,1.8µM*
C=C(C)C1CCC(C)=CC1c1c(O)cc(O)cc1CCCCC (centres undefined),nt,-3%,nt,nt,?
O=c1[nH]c(=S)[nH]c(O)c1N=Nc1ccc(-c2ccccc2)cc1[N+](=O)[O-],-2,18µM*,nt,8,?
CCCn1cc2c3c(cccc31)C1CC(C)CN(C)C1C2 (centres undefined),2,4%,nt,10,-31%
C=CC(=C)C,nt,-8%,nt,nt,25%
Cc1ccc2c(c1)c(C1=c3ccccc3=NC1=O)c(O)n2C,?,3.5µM*,?,-25,7.1µM*
c1ccc2cc3c(cc2c1)-c1cccc2cccc-3c12,nt,3%,nt,nt,-17%
Cc1nc(C(=O)O)nn1-c1ccc([N+](=O)[O-])cc1,2,?,6%,-3,15%
O=C(Nc1ccc(Cl)cc1)C1CCN(C(=O)c2cccs2)CC1,4,2%,-1%,2,?
CC1OC(OC2C(O)CC(OC3C(O)CC(OC4CCC5(C)C(CCC6C5CCC5(C)C(C7=CC(=O)OC7)C(O)CC65O)C4)OC3C)OC2C)CC(O)C1O (centres undefined),nt,nt,1%,nt,nt
Cc1cccc(CCNCc2cc3cccc(C)c3[nH]c2=O)c1,7,7.9µM*,4%,6,?
COC(=O)[C@]12OC[C@]34C([C@@H](O)[C@@H]1O)[C@]1(C)CC(=O)C(O)=C(C)[C@@H]1C[C@H]3OC(=O)[C@H](O)[C@@H]24 (some centres undefined),1,0.22µM*,?,5,0.56µM*
Cc1nnc2n1-c1ccc(Cl)cc1C(c1ccccc1)=NC2,9,25%,nt,-2,2.5µM*
C[N+](=O)[O-],nt,0%,nt,nt,-13%
CC(C)c1ccc(-n2c(O)c(/C=N/NC(=O)c3ccncc3)c(=O)[nH]c2=O)cc1,0,-1%,3%,6,22%
N#CC1c2ccccc2-n2nncc2CN1S(=O)(=O)c1ccc(Cl)cc1 (centres undefined),nt,nt,14%,nt,nt
CNC(=S)NC1CC2CCCC(C1)N2CC(C)C (centres undefined),nt,5%,-2%,nt,-10%
CN1CCN(CCCN2c3ccccc3Sc3ccc(Cl)cc32)CC1,3,?,?,7,2.8µM*!
O=C(NC(=S)Nc1ccccc1N1CCCC1)c1ccccc1Br,7,2.8µM*,nt,20,2.8µM*
C=CCOCC1CO1 (centres undefined),nt,-4%,nt,nt,18%
CN1/C(=C\C=C2C(=O)NC(=S)NC2=O)C(C)(C)c2ccccc21,98*,-9%,-8%,-12,7%
C[N+](C)(C)CCCl,nt,4%,nt,nt,-8%
SMILES,TRPV1 agonist,VP16 counter,uPA surface inh,TRPV1 potentiator,RORgamma inh
COc1ccccc1NC(=O)COC(=O)c1cn(C)c2ccccc12,14,nt,2%,17,nt
Oc1cc(O)cc(/C=C/c2ccc(O)cc2O)c1,-2,nt,?,-1,nt
CCCC[N+](=O)[O-],nt,-12%,nt,nt,-18%
COC1=CC(=O)OC(CCc2ccccc2)C1 (centres undefined),nt,-1%,nt,nt,14%
COCc1cc(C)c(C#N)c(=S)[nH]1,0,?,5%,-7,4µM*
Clc1ccccc1-c1cncnc1NCCc1cnc[nH]1,nt,1%,nt,nt,-2%
CC1CC2CCC(O2)C(C)C(=O)OC(C)CC2CCC(O2)C(C)C(=O)OC(C)CC2CCC(O2)C(C)C(=O)OC(C)CC2CCC(O2)C(C)C(=O)O1 (centres undefined),nt,0.5µM*,nt,nt,0.11µM*
CN(C)C(=O)Nc1ccc(-n2nc(C(C)(C)C)oc2=O)c(Cl)c1,nt,-18%,nt,nt,24%
COC(=O)c1ccccc1N,nt,-8%,nt,nt,9%
COC(=O)C1=C(C(=O)OC)[C@@H]2N(Cc3ccccc3)c3ccccc3[C@@]23C[C@@H](C(=O)OC)N(C(=O)c2cccs2)C3=N1,3,18µM*,?,?,?
O=C(CCn1nc(-c2ccc(Cl)cc2)ccc1=O)N1CCC2(CC1)OCCO2,1,3%,0%,-11,-22%
CCOC(=O)c1cc(C)sc1/N=C/C1C(=O)NC(=S)NC1=O,-1,4%,-3%,?,16µM*
CCOC(=O)CN1C(=O)CC(C[C@@H](O)C2C[C@@H](C)C[C@H](C)C2=O)CC1=O (some centres undefined),nt,1%,nt,nt,-3%
C[C@H]1O[C@@H](O[C@H]2[C@@H](O)C[C@H](O[C@H]3[C@@H](O)C[C@H](O[C@H]4CC[C@@]5(C)[C@H](CC[C@@H]6[C@@H]5CC[C@]5(C)[C@@H](C7=CC(=O)OC7)CC[C@]65O)C4)O[C@@H]3C)O[C@@H]2C)C[C@H](O)[C@@H]1O,2,-12%,25%,11,1.6µM*
CSc1ccccc1C(=O)C1CCCN(Cc2ccccn2)C1 (centres undefined),0,-23%,4%,5,11µM*
CCSC(=O)Cl,nt,7%,nt,nt,-7%
COc1ccc(-n2nc(C(=O)NCC(=O)N3CCC4(CC3)OCCO4)c3ccccc3c2=O)c(OC)c1,2,10µM*,-11%,-9,6.3µM*
COc1ccc(/C=C/c2cc(O)cc(O)c2)cc1,nt,3.5µM*,nt,nt,1.4µM*
Cc1c(O)c(O)cc2c1CC=C1[C@]3(C)CC[C@]4(C)CC[C@@](C)(C(=O)O)CC4[C@]3(C)CC[C@]12C (some centres undefined),nt,13µM*,nt,nt,?
O=C(CCN1CCN(c2ccccc2)CC1)c1ccc(Br)cc1,19,?,-5%,0,35µM*
CON(C)C(=O)Nc1ccc(Br)cc1,nt,0%,nt,nt,18%
CC(C)C1C(=O)O[C@@H]2CCN3CC=C(COC(=O)[C@](C)(O)[C@]1(C)O)[C@H]23 (some centres undefined),nt,-4%,nt,nt,-31%
CCOC(=O)C1(CCc2ccccc2)CCN(Cc2ccc(NC(C)=O)cc2)CC1,11,-5%,-1%,-5,-1%
COc1ccccc1C(=O)C1CCCN(Cc2cnc(C)s2)C1 (centres undefined),-1,0%,-6%,5,39%
CC(C)c1ccc(-n2c(O)c(/C=N/NC(=O)c3ccccc3O)c(=O)[nH]c2=S)cc1,-7,4.5µM*,0%,10,0.32µM*
CN(C)NC(=O)CCC(=O)O,nt,-7%,nt,nt,-1%
CSSC,nt,-1%,nt,nt,10%
N#CC(C#N)=NNc1cccc(Cl)c1,nt,0.63µM*,nt,nt,1.1µM*
CCOC(=O)c1c(/N=C/C2C(=O)NC(=S)NC2=O)sc(C)c1C,0,-8%,nt,14,-10%
Cc1ccc(C2=[N+]([O-])C3(CCCCC3=O)N(O)C2(C)C)cc1 (centres undefined),-2,4µM*,3%,1,0.89µM*
